AmpC detergent: qHTS Inhibitors of AmpC Beta-Lactamase (assay with detergent); P00811; AmpC hydrolysis of nitrocefin, absorbance 480 nm, 0.01% Triton; Potency, µM (titrated, usually from 114 µM), inactives show at the top dose activity change, negative = inhibition, usual class: inhibitors; hit rate 0.041% among 370,000;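 also: 0% = no-compound wells and -100% = no-enzyme wells; nearly all actives have a fitted effect of over 25% in size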
Target sequence (P00811 whole entry, looked up): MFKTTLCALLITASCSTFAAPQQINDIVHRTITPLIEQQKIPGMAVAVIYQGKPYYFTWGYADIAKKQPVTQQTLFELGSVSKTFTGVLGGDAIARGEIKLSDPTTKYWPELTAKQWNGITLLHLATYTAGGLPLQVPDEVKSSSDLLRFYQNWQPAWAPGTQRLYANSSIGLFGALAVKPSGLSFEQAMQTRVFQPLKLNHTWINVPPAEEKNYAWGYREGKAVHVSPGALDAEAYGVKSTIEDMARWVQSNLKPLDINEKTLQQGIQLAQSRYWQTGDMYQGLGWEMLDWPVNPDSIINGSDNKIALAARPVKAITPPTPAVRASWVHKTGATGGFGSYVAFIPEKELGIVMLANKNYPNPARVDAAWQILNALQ
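20 mM phosphate pH 7.0 + 0.01% (detergent screen) or 0.0001% Triton X-100; 5.3 nM AmpC reagent; cpd preinc 15 min RT; nitrocefin (800 uM stock) to start; A480 q20 s × 4 min; Activity was normalised to no-enzyme and no-compound control wells.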
FMDV antiviral: High Throughput Screening for Foot and Mouth Disease Virus Antivirals; hit rate 1.2% among 410,000; AID 1159524, 2015; Potency, µM (doses to about 57.9 µM), for the others: at the highest dose activity change, negative = inhibition, usual class: inhibitors; FMDV antiviral cell-based qHTS; calls by dose curve; tested in HEK293T cells; also: read-out not given here; nearly all actives have a fitted effect of over 45% in size
Sm TGR inh: qHTS Assay for the Inhibitors of Schistosoma Mansoni Peroxiredoxins; Schistosoma mansoni thioredoxin glutathione reductase (TGR), Q962Y6; purified TGR, DTNB reduction, TNB absorbance 405 nm; Potency, µM (highest dose often 114 µM), for inactives: at the top dose activity change, negative = inhibition, hits mostly inhibitors; hit rate 3% among 360,000; AID 485364, 2010; also: nearly all actives have a fitted effect of over 60% in size
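First, TGR (20 nM dispensed) and NADPH were mixed with compound. Second, a 15 min room-temperature incubation followed. Third, further NADPH and then DTNB were added to start the reaction. Finally, TNB absorbance was monitored kinetically.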
AMA1-RON2 inh: qHTS for Inhibitors of AMA1-RON; Towards Development of Antimalarial Drug Lead: Primary Screen. Plasmodium falciparum AMA1 (3D7) - RON2 peptide interaction. AlphaScreen AMA1-biotinylated RON2 peptide binding. Potency, µM (series often up to 58.2 µM), inactives show top-dose activity change, negative = inhibition, hits mostly inhibitors. hit rate 0.2% among 360,000. AID 720542, 2013;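 also: 0% = vehicle wells and -100% = peptide control; nearly all actives have a fitted effect of over 45% in size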
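AMA1 (3D7) with his tag at 25 nM final met compounds first, then biotinylated RON2 peptide at 25 nM; detection used donor plus acceptor beads, 10 µg/mL apiece, read by AlphaScreen after 30 min at room temperature.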
AmpC no deterg: qHTS Inhibitors of AmpC Beta-Lactamase (assay without detergent); P00811; AmpC nitrocefin hydrolysis, absorbance 480 nm, 0.0001% Triton; Potency, µM (series often up to 57.1 µM), for inactives: at the highest dose activity change, negative = inhibition, usual class: inhibitors; hit rate 0.52% among 330,000;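 also: plate controls were no compound for no effect and no enzyme for full effect; nearly all actives have a fitted effect of over 20% in size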
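20 mM phosphate pH 7.0 + 0.01% (detergent screen) or 0.0001% Triton X-100; 5.3 nM AmpC reagent; cpd preinc 15 min RT; nitrocefin (800 uM stock) to start; A480 q20 s × 4 min; Activity was normalised to no-enzyme and no-compound control wells.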
Starred values were filed as active, the others as inactive; ! = not confirmed by another sample. An excerpt weighted towards active compounds, which were near 4.1% of everything screened. Unless noted, calls follow the shape of the dose curve; as a rule, active = well fitted curve in the direction sought with a large enough effect; inconclusive = small, poorly fitted or top-dose-only effect, or another doubt; inactive = no such curve, though single readings can be large; an effect the other way counts as inactive or inconclusive. Unless noted, % is scaled to controls: 0 for no effect and ±100 for the full control effect; potency is read from the fitted curve at half-maximal effect.

`O=C(/C=C/c1ccco1)N1CCN(S(=O)(=O)c2ccccc2)CC1` gave FMDV antiviral -17%, AMA1-RON2 inh -10% and AmpC no deterg -16%.
Cc1ccc2nc(NC(=O)CCCc3nc4ccccc4s3)sc2c1 was read as AmpC detergent -4%, FMDV antiviral 15%, Sm TGR inh -31%, AMA1-RON2 inh -10% and AmpC no deterg -5%.
COc1ccc(C(=O)C(CN2CCCC2)c2ccccc2)cc1 (stereo not drawn) was read as AmpC detergent -17%, FMDV antiviral 16µM*, Sm TGR inh -5%, AMA1-RON2 inh -5% and AmpC no deterg -10%.
Screening COc1ccc(-c2ccc3c(N)c(C(=O)NCc4ccc(Cl)cc4)sc3n2)cc1 returned AmpC detergent 13%, FMDV antiviral 9% and Sm TGR inh 2%.
`COc1cc(CCC(=O)Nc2ccc(C)c(S(=O)(=O)N3CCCCCC3)c2)cc(OC)c1OC` gave AmpC detergent inconclusive, FMDV antiviral 18µM*, Sm TGR inh -6%, AMA1-RON2 inh 0% and AmpC no deterg 39%.
`COc1cc(OC)cc(C(=O)Oc2c(Sc3ccccc3)c(C)nn2C(C)(C)C)c1` gave AmpC detergent -4%, FMDV antiviral inconclusive and Sm TGR inh -3%.
Screening COc1ccc(NC(=O)Cn2c(=O)oc3cc(S(=O)(=O)N4CCCCC4C)ccc32)cc1 (stereo not drawn) returned AmpC detergent 6%, FMDV antiviral -18% and Sm TGR inh 4%.
COc1ccc(-c2csc(=NCCO)n2-c2ccccc2)cc1 was read as AmpC detergent -4%, FMDV antiviral 18µM*, Sm TGR inh -2%, AMA1-RON2 inh inconclusive and AmpC no deterg 4%.
`Cn1c(SCc2ccc(Cl)cc2)nnc1C1CC1` gave AmpC detergent -4%, FMDV antiviral 11%, Sm TGR inh -12%, AMA1-RON2 inh 6% and AmpC no deterg -13%.
`Cc1ccccc1NC(=O)COC(=O)c1ccc(S(C)(=O)=O)c([N+](=O)[O-])c1` gave AmpC detergent -9%, FMDV antiviral 32µM*, Sm TGR inh 1.4µM*, AMA1-RON2 inh 15% and AmpC no deterg -11%.
Screening COc1ccc(NC(C)=[N+](C)CCNS(=O)(=O)c2ccc(Cl)cc2)cc1 returned AmpC detergent inconclusive, FMDV antiviral -4%, Sm TGR inh 35µM*, AMA1-RON2 inh -21% and AmpC no deterg -7%.
`O=C(O)CCc1ccc(-c2cccs2)o1` gave AmpC detergent 2%, Sm TGR inh 0.71µM*, AMA1-RON2 inh -6% and AmpC no deterg -23%.
For Cc1cccc(NC(=O)c2cccc(C(=O)Nc3cccc(C)c3)c2)c1 the results were AmpC detergent -6%, FMDV antiviral -4%, Sm TGR inh inconclusive, AMA1-RON2 inh 2% and AmpC no deterg -29%.
For Oc1ccc(Nc2nc(N3CCCC3)c3ccccc3n2)cc1 the results were AmpC detergent -3%, FMDV antiviral -28%, Sm TGR inh -23%, AMA1-RON2 inh 4% and AmpC no deterg -34%.
`Cc1nc(N2CCOCC2)[nH]c(=O)c1C(O)C(Cl)(Cl)Cl` (stereo not drawn) gave AmpC detergent 2%, FMDV antiviral -18%, Sm TGR inh 45µM*, AMA1-RON2 inh -1% and AmpC no deterg -6%.
`COc1ccc(C2C3=C(CC(C)(C)CC3=O)Oc3ncn(Cc4ccco4)c(=N)c32)cc1` (stereo not drawn) gave AmpC detergent -10%, FMDV antiviral 28µM*, Sm TGR inh -14%, AMA1-RON2 inh -10% and AmpC no deterg 29%.
COc1ccccc1CNc1nc(NCc2cccc(OC)c2OC)c2sccc2n1 was read as FMDV antiviral 40µM* and AMA1-RON2 inh inconclusive.
Cc1cccc(NC(=O)Cn2nc(N3CCN(c4ccccc4)CC3)ccc2=O)c1C was read as AmpC detergent 2%, FMDV antiviral -19% and Sm TGR inh 21%.
`CC(=O)Oc1ccc(N2C(=O)C3C4C=CC(CO)(O4)C3C2=O)cc1` (stereo not drawn) gave AmpC detergent inconclusive, FMDV antiviral -21%, Sm TGR inh 0.89µM*, AMA1-RON2 inh -1% and AmpC no deterg -2%.
Screening COc1ccccc1CNC(=O)Cc1ccc(Br)cc1 returned AmpC detergent 12%, FMDV antiviral 18%, Sm TGR inh 16%, AMA1-RON2 inh -5% and AmpC no deterg -34%.
`Cc1ccc2oc(=O)c(S(=O)(=O)c3ccc(C(C)(C)C)cc3)cc2c1` gave AmpC detergent 21%, FMDV antiviral -23% and Sm TGR inh -3%.
For Cc1ccc2[nH]c(C(=O)NCc3nc(-c4cccc(NC(=O)c5cc(C)oc5C)c4)oc3C)cc2c1 the results were FMDV antiviral 2%.
Screening CN(C(=O)COC(=O)c1nc(Cl)c(Cl)c(Cl)c1Cl)C1CCS(=O)(=O)C1 (stereo not drawn) returned AmpC detergent 1%, FMDV antiviral 16µM*, Sm TGR inh 35µM*, AMA1-RON2 inh -3% and AmpC no deterg 11%.
Screening CCc1ccc(-c2nc(CS(=O)CC(=O)NCc3ccccc3)c(C)o2)cc1 (stereo not drawn) returned AmpC detergent -2%, FMDV antiviral 2%, Sm TGR inh 8.9µM*, AMA1-RON2 inh -13% and AmpC no deterg 75%.
CCc1cc(C(=O)NCC2Cc3cc(-c4ccccc4C(C)=O)ccc3O2)no1 (stereo not drawn) was read as FMDV antiviral -28%.
Cc1cc(Cl)n2c(nc3cc(F)c(F)cc32)c1C#N was read as AmpC detergent 3%, FMDV antiviral 18µM*, Sm TGR inh 1.1µM*, AMA1-RON2 inh 8% and AmpC no deterg -15%.
FC(F)(F)c1ccccc1-n1c(-c2ccco2)n[nH]c1=S was read as AmpC detergent -14%, FMDV antiviral 14µM*, Sm TGR inh -6%, AMA1-RON2 inh 28% and AmpC no deterg 185%.
For COc1ccccc1C1CN(Cc2cccc3nccnc23)Cc2ccccc2O1 (stereo not drawn) the results were FMDV antiviral -8%.
O=c1/c(=C/c2ccco2)sc2n1CN(c1cccc(Br)c1)CN=2 was read as AmpC detergent -3%, FMDV antiviral -14%, Sm TGR inh 25µM*, AMA1-RON2 inh -21% and AmpC no deterg -50%.
For COc1ccc(C2NC3=C(CCC3)C3(C#N)C4(N=C(N)C23C#N)OCCO4)cc1 (stereo not drawn) the results were AmpC detergent 9%, FMDV antiviral inconclusive, Sm TGR inh -34%, AMA1-RON2 inh -4% and AmpC no deterg 7%.
Screening O=C(O)c1ccc(Cn2cnc3cccnc32)cc1 returned AmpC detergent 1%, FMDV antiviral -12%, Sm TGR inh 50µM*, AMA1-RON2 inh 4% and AmpC no deterg -1%.

Screens deposited in PubChem BioAssay by National Center for Advancing Translational Sciences (NCATS).
